For orientation: inhibition means the change of the read-out against control, counted positive when it falls.

Molecules are shown by their SMILES. Hit rate of the full screen: of about 1,400 compounds, about 160 (11%) were called active. Cut-off read from the data, not from the text of the source: active = inhibition above about 15%; inactive = the rest. These entries were drawn from the full list.

A short description of this assay: Jurkat T cell cytotoxicity, cytotoxicity control for T. brucei MetRS inhibitor project, luminescence, high throughput (AID 624413).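 Note: 0% = vehicle and 100% = reference inhibitor.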 As to conditions: Jurkat cells viability, ATP luminescence; at 8.3 µM; active compounds read high.
`O=C(NCc1cccc(CNC(=O)Nc2cccc(O)c2)c1)Nc1cccc(O)c1`: the inhibition is 13.5% (inactive).

For the compound `CC(=N\NC(=O)c1cc(Br)ccc1O)/C(=N/O)C(=O)Nc1ccccc1`, the inhibition was 9.24% (inactive).

With `CSc1nsc(NC(=O)Nc2ccccc2)n1`, the inhibition is 10% (inactive).

`CC(C)OCCCNc1ncnc2c1[nH]c1ccc(F)cc12`: the inhibition is 47.3% (active).

Regarding `O=C(CC(=O)Nc1ccc(Cl)c(Cl)c1)N/N=C/c1ccc(O)cc1`, the inhibition was 3.68% (inactive).

As for `CCN1CCCC1CNc1ncnc2c1[nH]c1ccc(F)cc12` (stereo not drawn), the inhibition is -1.19% (inactive).

`NC1=NC(=O)S/C1=C\c1ccc(O)cc1`: the inhibition was 7% (inactive).

For the compound `Cc1c(CN2CCC(CO)(CCOc3ccccc3)CC2)[nH]c2ccc(Cl)cc12`, the inhibition is 13.6% (inactive).

For `O=[N+]([O-])c1ccc(N2CCN(c3ccc(O)cc3)CC2)c(Cl)c1`, the inhibition was 1.76% (inactive).

For the compound `COc1ccc(-c2[nH]ncc2/C=N/NC(=O)c2cc(Br)ccc2O)c(OC)c1`, the inhibition is 2% (inactive).

`CN(C(=O)CSc1nnc(Nc2ccccc2)s1)C1CCS(=O)(=O)C1` (stereo not drawn): the inhibition is 3.56% (inactive).

As to `O=C(NCCN1CCOCC1)c1ccccc1N1C(=O)[C@@H]2Cc3c([nH]c4ccccc34)C(c3cccc(Cl)c3)N2C1=O` (stereo partly drawn), the inhibition is -0.67% (inactive).

On to `CC(=O)c1ccc(NC(=O)c2ccc(-n3cncn3)c([N+](=O)[O-])c2)cc1`, for which the inhibition was 2.58% (inactive).

For `Cc1ccc(S(=O)(=O)c2c[nH]c3ccc(C)cc3c2=O)cc1`, the inhibition is 4.57% (inactive).

Consider `Cc1ccc(S(=O)(=O)N(C)C)cc1NC(=O)c1ccc(-n2cncn2)c([N+](=O)[O-])c1`, for which the inhibition is -2.08% (inactive).

For the compound `COC(=O)CN1C(=S)N(c2ccccc2)C(=O)C1CC(=O)Nc1ccc(Cl)cc1` (stereo not drawn), the inhibition was -3.1% (inactive).

With `Clc1ccc(-c2cc(C3CCNCC3)[nH]n2)c(Cl)c1`, the inhibition was -0.28% (inactive).

Regarding `Cc1ccc(O)c(CNc2nc3ccccc3[nH]2)c1`, the inhibition was 24.5% (active).

For the compound `O=S(=O)(c1ccc(Br)cc1)N1CCC(c2nc3ccccc3[nH]2)CC1`, the inhibition is 35.4% (active).

For `O=C(Cn1c(NCCO)nc2ccccc21)c1ccc(Cl)cc1Cl`, the inhibition was 4.95% (inactive).

Turning to `O=C(Nc1ccc(Cl)cc1)N1CCc2[nH]c3ccccc3c2C1`, the inhibition is 1.46% (inactive).

Turning to `O=C(O)c1ccc(NS(=O)(=O)c2ccc3c(c2)C(=O)c2cc(S(=O)(=O)Nc4ccc(C(=O)O)cc4)ccc2-3)cc1`, the inhibition was -0.7% (inactive).

Turning to `COc1ccccc1-n1c(SCC(=O)Nc2ccc(Cl)cc2)nc(O)c(Cc2ccccc2)c1=O`, the inhibition is -1.69% (inactive).

Consider `S=c1[nH]nc(CSCc2ccc(Cl)cc2Cl)n1-c1ccccc1`, for which the inhibition was 7.09% (inactive).

Take `O=C1CCCN1CCCNc1ncnc2c1[nH]c1ccccc12`: the inhibition was -1.7% (inactive).

On to `CCCCCCCC[n+]1cccc(C(=O)N2c3c(nc(N)[nH]c3=O)NC(C)C2C)c1` (stereo not drawn), for which the inhibition is 10% (inactive).

On to `O=C(CSc1nc2ccccc2[nH]1)N/N=C/C=C\c1ccccc1[N+](=O)[O-]`, for which the inhibition is 0.15% (inactive).

Turning to `O=S(=O)(NCc1ccc(Cl)cc1Cl)c1cccs1`, the inhibition was -0.99% (inactive).

As for `NS(=O)(=O)c1ccc(CCNC(=O)Nc2ccc(Cl)cc2)cc1`, the inhibition is 3.2% (inactive).

As for `Oc1[nH]c2ccc(Br)cc2c1N=Nc1nn[nH]n1`, the inhibition is -3.84% (inactive).

In the case of `O=C(CSCC(=O)Nc1cccc([N+](=O)[O-])c1)Nc1ccccc1`, the inhibition was -0.93% (inactive).

As to `c1ccc2cc3[nH]c(CN4CCCCC4)nc3cc2c1`, the inhibition is -5.35% (inactive).

As for `O=C(NCC(O)c1nc2ccccc2[nH]1)c1ccc(Br)cc1` (stereo not drawn), the inhibition is 1.16% (inactive).

Regarding `COc1ccc(CCn2ccc(O)c(Cc3ccc(Cl)cc3Cl)c2=O)cc1OC`, the inhibition is 9.61% (inactive).

Turning to `c1ccc2cc3c(NCCN4CCOCC4)ccnc3cc2c1`, the inhibition was 22.4% (active).

Take `O=C(NNC(=O)c1ccc(-n2cncn2)c([N+](=O)[O-])c1)c1ccccc1`: the inhibition is 5.48% (inactive).

As to `c1ccc(CN=C2Nc3ccccc3CS2)nc1`, the inhibition was 0.23% (inactive).

Consider `O=C(O)CCn1c(O)c(C=C2N=c3ccccc3=N2)sc1=S`, for which the inhibition is 0.39% (inactive).

For the compound `OCCNc1nc2ccccc2n1-c1ncnc2sc3c(c12)CCC3`, the inhibition is 9.96% (inactive).

As to `CCN(CC)C(=O)C(=O)c1cn(CC(=O)NCc2ccc3c(c2)OCO3)c2ccccc12`, the inhibition is 2.71% (inactive).

Turning to `Cc1ccc(CNC(=O)CSc2nnc3c(n2)[nH]c2ccc(F)cc23)cc1`, the inhibition was -1.93% (inactive).

As for `Cc1ccccc1OCC(=O)NNC(=O)c1ccc(-n2cncn2)c([N+](=O)[O-])c1`, the inhibition is 5.5% (inactive).

Turning to `CC(C)(C)c1ccc(/C=C2\SC(=O)N=C2N)cc1`, the inhibition was 7.36% (inactive).

For `Cc1ccc(NC(=O)C(C)c2cccc(C(=O)c3ccccc3)c2)cc1` (stereo not drawn), the inhibition was 1.82% (inactive).

For `CCCCN1C[C@H](c2ccc(Br)cc2)[C@@H](CC(=O)Nc2ccc(Br)cc2)C1=O`, the inhibition is 7.69% (inactive).

On to `CCCCN(C)Cc1c(C)[nH]c2ccc(Cl)cc2c1=O`, for which the inhibition was -0.56% (inactive).

As to `O=C(Cn1c2[n+](c3ccc(C(F)(F)F)cc31)CCCCC2)Nc1c(F)cccc1F`, the inhibition was 7.63% (inactive).

Turning to `CN(C(=O)CSc1nnc(-c2c[nH]c3ccccc23)o1)C1CCS(=O)(=O)C1` (stereo not drawn), the inhibition is -7.37% (inactive).

With `COC(=O)/C(=C\Nc1ccccc1)NC(=O)c1ccc(Cl)cc1Cl`, the inhibition was 11.3% (inactive).

As for `OC(c1cc(Cl)cc(Cl)c1)c1ncc(-c2ccccc2C(F)(F)F)[nH]1` (stereo not drawn), the inhibition was 6.67% (inactive).

As to `CCCCCn1nnnc1-c1nc2cc3ccccc3cc2[nH]c1=O`, the inhibition is 55.2% (active).

As to `CCO[C@@H]1OC(C(=O)NCc2nc3ccccc3[nH]2)=C[C@H](C2CCCCC2)[C@H]1CCCO`, the inhibition was -0.5% (inactive).

Turning to `O=C(Nc1cccc([N+](=O)[O-])c1)N1CCc2ccccc2C1`, the inhibition was 17% (active).

Take `Cc1cc(C)cc(NC(=O)N(C)Cc2ccccc2)c1`: the inhibition was -0.98% (inactive).

As to `Cn1c(CCCOc2ccc(Cl)cc2Cl)n[nH]c1=S`, the inhibition was 1.8% (inactive).

For the compound `Cc1ccc(N2C(=O)CC(NCc3ccc4c(c3)OCO4)C2=O)cc1Cl` (stereo not drawn), the inhibition is -6.39% (inactive).

Take `O=C(/C(=N\O)n1cncn1)c1ccc(Br)cc1Br`: the inhibition is -3.9% (inactive).

With `O=C(OCc1nc2ccccc2[nH]1)C1CCCCC1`, the inhibition is -2.05% (inactive).

On to `Cc1ccc(-c2cnc(C(O)c3cc(Cl)cc(Cl)c3)[nH]2)cc1` (stereo not drawn), for which the inhibition was 4.06% (inactive).

For the compound `Fc1ccc(NC(=S)N2CCc3[nH]c4ccccc4c3C2)cc1`, the inhibition is -0.86% (inactive).

For `O=C(NNc1cc(Cl)cc(Cl)c1)c1c(F)cccc1Cl`, the inhibition is 1.84% (inactive).

Turning to `COc1ccc(OCC(O)CNC(=O)Nc2ccc(Cl)cc2)cc1` (stereo not drawn), the inhibition is -6% (inactive).

As for `Cc1ccc(S(=O)(=O)c2c[nH]c3ccc(Cl)cc3c2=O)cc1`, the inhibition is 5.58% (inactive).

`Clc1ccccc1SCc1nc2ccccc2[nH]1`: the inhibition is 7.62% (inactive).

`O=C(Cc1ccc(S(=O)(=O)N2CCOCC2)s1)Nc1ccc(Br)c(C(F)(F)F)c1`: the inhibition was 4.25% (inactive).

Take `COc1ccc(NC(=O)C(NC(C)=O)C(=O)NCc2ccccc2Cl)cc1` (stereo not drawn): the inhibition is 3.32% (inactive).

Take `O=C(Nc1ccc(S(=O)(=O)Nc2ncccn2)cc1)c1cncc(Br)c1`: the inhibition was -8.56% (inactive).

For the compound `O=C(Nc1ccccc1)Nc1nnc(COc2ccccc2F)s1`, the inhibition is 5.35% (inactive).
